# Reference: PubChem BioAssay
# Active and inactive are the calls of the source.
# Assays:
# [1] = system: Plasmodium falciparum Sir2 (PF13_0152, Sir2A); assay: Plasmodium falciparum Sir2A binding compounds – biochemical, small-molecule microarray, 635 nm fluorescence, primary screen (AID 1098); conditions: fluorescence 635 nm, higher = more signal;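 note: score merges spot fluorescence intensity with its signal-to-noise ratio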
# [2] = probe aDKK1 binding to arrayed compounds – biochemical, biotinylated probe, 635/667 nm fluorescence, primary screen (AID 1099); conditions: small-molecule microarray, higher = more signal;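 note: score merges 667nm spot fluorescence with signal to noise across triplicate slides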
# [3] = probe aCHRDL2 binding to arrayed compounds – biochemical, biotinylated probe, 635/667 nm fluorescence, primary screen (AID 1100); conditions: small-molecule microarray, higher = more signal
# [4] = change in splice reporter luminescence, either direction, cell-based, HEK293, spliceosome inhibition project, primary screen (AID 1101); conditions: HEK293 splicing luciferase reporter, 24 h, higher = more signal, called active from +8 up or from −8 down;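 note: HEK293 cells carrying a splicing-competent luciferase reporter gene; test concentration not given here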
# [5] = target: Fibroblast growth factor 10 (Homo sapiens) (UniProt O15520); assay: compounds binding fibroblast growth factor 10 – biochemical, small-molecule microarray, 635 nm fluorescence, primary screen (AID 1102); conditions: FGF10 binding, fluorescence 635 nm, higher = more signal
# Sequence of Fibroblast growth factor 10 (Homo sapiens) (O15520 whole entry, looked up): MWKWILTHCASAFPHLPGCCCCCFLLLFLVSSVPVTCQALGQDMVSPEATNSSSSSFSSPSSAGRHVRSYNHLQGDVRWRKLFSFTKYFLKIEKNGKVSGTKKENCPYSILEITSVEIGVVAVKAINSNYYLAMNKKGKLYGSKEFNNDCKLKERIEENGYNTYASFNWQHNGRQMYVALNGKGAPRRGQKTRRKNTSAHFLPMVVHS
# [6] = system: glycogen synthase kinase-3 (GSK3A per assay name; protocol says GSK3B); assay: compounds binding glycogen synthase kinase-3 – biochemical, small-molecule microarray, 635 nm fluorescence, GSK3A, primary screen (AID 1103); conditions: fluorescence 635 nm, higher = more signal; note: the record names both GSK3A and GSK3B
# [7] = target: Epidermal growth factor receptor (Homo sapiens) (UniProt P00533); assay: compounds binding epidermal growth factor receptor – biochemical, small-molecule microarray, 635 nm fluorescence, primary screen (AID 1104); conditions: EGFR binding, higher = more signal;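 note: score merges 667 nm emission intensity with spot signal to noise over triplicate slides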
# Sequence of Epidermal growth factor receptor (Homo sapiens) (P00533 whole entry, looked up): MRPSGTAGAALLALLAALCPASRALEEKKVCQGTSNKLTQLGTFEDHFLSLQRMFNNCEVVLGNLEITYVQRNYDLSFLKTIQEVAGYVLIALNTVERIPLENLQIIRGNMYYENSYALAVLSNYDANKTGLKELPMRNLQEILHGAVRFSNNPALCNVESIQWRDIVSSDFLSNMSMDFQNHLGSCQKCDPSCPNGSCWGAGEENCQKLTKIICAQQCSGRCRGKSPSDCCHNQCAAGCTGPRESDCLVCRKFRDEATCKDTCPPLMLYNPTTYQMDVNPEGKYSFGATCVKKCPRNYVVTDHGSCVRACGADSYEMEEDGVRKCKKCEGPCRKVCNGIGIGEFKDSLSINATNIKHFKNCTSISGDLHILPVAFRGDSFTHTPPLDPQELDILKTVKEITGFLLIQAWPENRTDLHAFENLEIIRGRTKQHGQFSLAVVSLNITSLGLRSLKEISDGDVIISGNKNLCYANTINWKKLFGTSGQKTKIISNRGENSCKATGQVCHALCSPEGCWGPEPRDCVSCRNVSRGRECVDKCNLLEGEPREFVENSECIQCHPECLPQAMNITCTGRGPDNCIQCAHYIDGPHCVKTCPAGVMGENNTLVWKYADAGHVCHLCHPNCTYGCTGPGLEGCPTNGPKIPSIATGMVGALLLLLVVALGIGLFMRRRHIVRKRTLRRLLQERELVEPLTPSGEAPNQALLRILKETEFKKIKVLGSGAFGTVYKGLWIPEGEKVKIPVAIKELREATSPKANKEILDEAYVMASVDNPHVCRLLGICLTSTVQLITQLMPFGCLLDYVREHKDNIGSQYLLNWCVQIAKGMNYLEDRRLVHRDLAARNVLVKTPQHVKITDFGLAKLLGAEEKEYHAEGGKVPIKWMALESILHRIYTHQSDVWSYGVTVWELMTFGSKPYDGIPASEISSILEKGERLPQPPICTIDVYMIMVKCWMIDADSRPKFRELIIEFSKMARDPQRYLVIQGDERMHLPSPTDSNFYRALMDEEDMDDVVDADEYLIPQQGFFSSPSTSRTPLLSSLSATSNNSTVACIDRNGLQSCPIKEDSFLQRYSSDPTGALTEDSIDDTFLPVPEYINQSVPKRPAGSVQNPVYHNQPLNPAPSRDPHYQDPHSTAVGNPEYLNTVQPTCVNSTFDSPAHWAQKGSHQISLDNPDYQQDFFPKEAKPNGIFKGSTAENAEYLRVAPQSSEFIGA
# [8] = target: Follistatin-related protein 3 (Homo sapiens) (UniProt O95633); assay: compounds binding follistatin-related protein 3 – biochemical, small-molecule microarray, 635 nm fluorescence, primary screen (AID 1105); conditions: FSTL3 binding, higher = more signal;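 note: score merges emission near 667 nm and signal to noise per printed spot across three slides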
# Sequence of Follistatin-related protein 3 (Homo sapiens) (O95633 whole entry, looked up): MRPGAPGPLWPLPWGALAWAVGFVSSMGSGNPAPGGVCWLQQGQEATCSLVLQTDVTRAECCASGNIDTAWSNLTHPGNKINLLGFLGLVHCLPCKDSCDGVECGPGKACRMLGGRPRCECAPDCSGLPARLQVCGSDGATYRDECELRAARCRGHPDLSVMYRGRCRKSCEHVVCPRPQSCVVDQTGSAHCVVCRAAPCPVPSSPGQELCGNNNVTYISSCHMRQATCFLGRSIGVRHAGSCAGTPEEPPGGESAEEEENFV
# [9] = target: Dickkopf-related protein 1 (Homo sapiens) (UniProt O94907); assay: small molecules binding DKK1 protein – biochemical, small-molecule microarray, 635 nm fluorescence scan, primary screen (AID 1106); conditions: higher = more signal;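 note: score merges emission near 667 nm with signal to noise over three replicate slides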
# Sequence of Dickkopf-related protein 1 (Homo sapiens) (O94907 whole entry, looked up): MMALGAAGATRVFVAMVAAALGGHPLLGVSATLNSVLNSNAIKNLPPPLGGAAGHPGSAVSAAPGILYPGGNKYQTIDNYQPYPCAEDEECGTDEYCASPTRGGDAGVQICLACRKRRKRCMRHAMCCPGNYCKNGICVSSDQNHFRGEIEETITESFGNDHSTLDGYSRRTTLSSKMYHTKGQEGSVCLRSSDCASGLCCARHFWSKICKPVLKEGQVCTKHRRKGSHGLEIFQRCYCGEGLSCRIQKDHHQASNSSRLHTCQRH
# [10] = system: Inhibin beta A chain (activin A); assay: small molecules binding activin A – biochemical, small-molecule microarray, 635 nm fluorescence scan, primary screen (AID 1107); conditions: INHBA, higher = more signal;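 note: mouse activin A protein probed at 4.33 µg/mL on printed slides; score merges bound-protein fluorescence near 667 nm with spot signal-to-noise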
# [11] = system: Human papillomavirus type 1a protein E7 (residues 44-93); assay: small molecules binding HPV E7 44-93 – biochemical, small-molecule microarray, residues 44-93, 635 nm fluorescence, primary screen (AID 1108); conditions: fluorescence 635 nm, higher = more signal;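 note: E7 fragment applied at 1 µg/mL in TBST for 1 h at 4 C; score combines spot fluorescence with its signal to noise ratio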
# [12] = hepatitis C replication reporter changes, two-sided – Huh7 cells, luciferase reporter, HCV replication inhibitor project, primary screen (AID 1109); conditions: Huh7 HCV replicon luciferase reporter, 48 h; higher = more signal;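 note: huh7 hepatoma cells harbouring a luciferase neomycin HCV replicon reporter; luciferase luminescence as measure of HCV replicon replication; test concentration not given here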
# [13] = target: Left-right determination factor 2 (Homo sapiens) (UniProt O00292); assay: small molecules binding LEFTY2 protein – biochemical, small-molecule microarray, 635 nm fluorescence scan, primary screen (AID 1110); conditions: higher = more signal
# Sequence of Left-right determination factor 2 (Homo sapiens) (O00292 whole entry, looked up): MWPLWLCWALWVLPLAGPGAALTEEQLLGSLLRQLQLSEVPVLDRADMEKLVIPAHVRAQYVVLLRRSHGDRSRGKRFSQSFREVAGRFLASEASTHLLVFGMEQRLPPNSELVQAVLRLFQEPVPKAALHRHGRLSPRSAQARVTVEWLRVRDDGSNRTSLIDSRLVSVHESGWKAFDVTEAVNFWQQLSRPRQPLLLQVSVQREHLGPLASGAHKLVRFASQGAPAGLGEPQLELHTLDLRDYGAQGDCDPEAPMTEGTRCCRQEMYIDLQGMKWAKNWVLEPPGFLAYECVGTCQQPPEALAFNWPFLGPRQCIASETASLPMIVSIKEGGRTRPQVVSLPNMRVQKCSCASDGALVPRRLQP
# [14] = target: Calmodulin-1 (Homo sapiens) (UniProt P0DP23); assay: small molecules binding calmodulin-1 with EGTA – biochemical, small-molecule microarray, Cy5-labelled CALM1, profiling panel (AID 1111); conditions: Cy5-CALM1 binding fluorescence, higher = more signal;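 note: labelled calmodulin applied in Tris saline Tween buffer holding calcium plus EGTA and DTT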
# [15] = target: Calmodulin-1 (Homo sapiens) (UniProt P0DP23); assay: small molecules binding Ca-loaded calmodulin-1 – biochemical, small-molecule microarray, Cy5-labelled CALM1, plus calcium, artefact control for SMM control-protein annotation, profiling panel (AID 1112); conditions: Cy5-CALM1 binding fluorescence, higher = more signal;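 note: score merges spot fluorescence with signal to noise from triplicate slides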
# [16] = probe aWnt5a binding to arrayed compounds – biochemical, biotinylated probe, 635/667 nm fluorescence, primary screen (AID 1113); conditions: small-molecule microarray, higher = more signal;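 note: score merges 667 nm fluorescence intensity with signal-to-noise per printed feature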
# [17] = probe aShh binding to arrayed compounds – biochemical, biotinylated probe, 635/667 nm fluorescence, primary screen (AID 1114); conditions: small-molecule microarray, higher = more signal;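 note: probe is biotin-labelled aShh protein from a stem cell growth factor screen; measures binding of labelled protein to compounds printed on the slide; score merges feature fluorescence at 667 nm with signal-to-noise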
# [18] = probe aNog binding to arrayed compounds – biochemical, biotinylated probe, 635/667 nm fluorescence, primary screen (AID 1115); conditions: small-molecule microarray, higher = more signal;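 note: probe is biotinylated aNog protein used at 0.15 µg/mL for 1 h at 4 C; z-score combines 667 nm fluorescence of each spot with its signal to noise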
# [19] = target: Torsin-1A-interacting protein 1 (Homo sapiens) (UniProt Q5JTV8); assay: compound microarray binding of lysate hLAP1 – cell lysate, small-molecule microarray, COS7 lysate, 635/667 nm fluorescence, primary screen (AID 1116); conditions: 635 nm fluorescence, higher = more signal
# Sequence of Torsin-1A-interacting protein 1 (Homo sapiens) (Q5JTV8 whole entry, looked up): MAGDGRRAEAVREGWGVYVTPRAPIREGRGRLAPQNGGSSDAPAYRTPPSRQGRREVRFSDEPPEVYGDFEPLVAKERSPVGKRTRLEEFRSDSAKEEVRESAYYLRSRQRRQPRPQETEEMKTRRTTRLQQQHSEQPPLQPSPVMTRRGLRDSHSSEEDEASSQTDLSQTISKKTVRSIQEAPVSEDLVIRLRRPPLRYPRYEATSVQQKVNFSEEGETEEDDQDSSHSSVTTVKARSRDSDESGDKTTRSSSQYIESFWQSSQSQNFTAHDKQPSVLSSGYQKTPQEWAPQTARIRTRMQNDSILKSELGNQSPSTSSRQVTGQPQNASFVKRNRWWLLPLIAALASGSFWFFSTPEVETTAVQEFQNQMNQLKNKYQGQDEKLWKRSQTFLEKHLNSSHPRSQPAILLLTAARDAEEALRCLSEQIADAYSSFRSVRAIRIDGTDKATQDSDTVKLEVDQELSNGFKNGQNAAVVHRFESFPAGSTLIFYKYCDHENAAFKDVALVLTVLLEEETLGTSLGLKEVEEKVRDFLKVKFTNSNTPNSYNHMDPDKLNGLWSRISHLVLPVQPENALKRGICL
# [20] = target: Alpha-bungarotoxin (Bungarus multicinctus) (UniProt P60615); assay: compounds binding labelled alpha-BTX control protein – biochemical, small-molecule microarray, Alexa647 label, 635/667 nm fluorescence, artefact control for SMM control protein annotation, profiling panel (AID 1117); conditions: alpha-BTX-A647 binding fluorescence, higher = more signal
# Sequence of Alpha-bungarotoxin (Bungarus multicinctus) (P60615 whole entry, looked up): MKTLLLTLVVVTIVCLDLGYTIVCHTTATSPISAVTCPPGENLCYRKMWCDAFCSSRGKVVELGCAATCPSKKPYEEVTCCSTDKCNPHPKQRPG
Compound,composite z-score [1],composite z-score [2],composite z-score [3],z-score [4],composite z-score [5],composite z-score [6],composite z-score [7],composite z-score [8],composite z-score [9],composite z-score [10],composite z-score [11],z-score [12],composite z-score [13],composite z-score [14],composite z-score [15],composite z-score [16],composite z-score [17],composite z-score [18],composite z-score [19],composite z-score [20]
[N-]=[N+]=NCc1ccccc1C[C@@]1(C(=O)O)N=C(c2ccc(OCCCO)cc2)O[C@@H]1c1ccccc1N=[N+]=[N-],1.44,0.076,0.917,-1.11 (inactive),0.479,0.771,0.0583,0.633,-0.688,0.911,1.42,-1.25,0.101,-0.281,-0.222,-0.0236,-0.138,-0.316,0.938,0.552
CC1CC/C=C\[C@H]2OC34C=CCN(Cn5nnc6ccccc65)C(=O)[C@H]3N(C(C)CO)C(=O)[C@@H]4C2C(=O)O1 (stereo not given in full),1.26,-0.0466,0.201,0.825 (inactive),0.0056,-0.837,-0.848,-0.814,-0.936,0.494,-0.132,-0.276,-0.371,-0.45,-0.223,-0.184,-0.123,0.34,0.413,-0.465
C=C(C)[C@@H]1CC=C(C(O)C2C=CC3C(=O)NC(=O)C3N2Nc2ccccn2)CC1 (stereo not given in full),1.66,0.946,0.287,1.1 (inactive),1.14,1.32,1.88,1.65,2.16,1.81,0.355,-0.308,1.57,0.206,-0.815,0.116,0.358,0.145,1.06,2.09
Cc1ccc(S[C@]2(C(=O)NC3CC3)CC(=O)N(Cc3cc(C(F)(F)F)cc(C(F)(F)F)c3)[C@@H]2c2ccc(CO)cc2)cc1,0.259,-0.212,0.0275,0.434 (inactive),0.295,0.57,0.196,0.811,0.245,0.709,0.892,-1.17,0.267,-0.125,-0.493,-0.175,-0.174,-0.491,-0.0118,0.296
C=CCNC(=O)[C@H]1[C@@H]2C(=O)O[C@@H](c3ccccc3)[C@@H](c3ccccc3)N2[C@@H](c2ccc(O)cc2)[C@]12C(=O)Nc1ccc(C#CCNC(N)=O)cc12,1.5,0.24,0.262,-0.335 (inactive),-0.327,-0.304,-0.856,-1.03,-0.351,0.323,0.0632,0.567,-0.84,-0.439,-0.0701,-0.161,-0.467,0.0863,0.239,0.543
C[C@@H]1CC[C@H]2C(=O)N3CCC[C@H]3C(=O)N2[C@H]1c1ccc(Br)cc1,0.654,-0.178,-0.439,-0.931 (inactive),0.125,0.267,0.0436,0.0529,0.526,0.38,0.175,0.673,0.267,-0.243,-0.558,-0.212,-0.0769,-0.307,0.324,-0.179
O=C1c2ccccc2[C@@]2(Cc3ccccc3N(CC(F)(F)F)C2=O)[C@H](c2ccc(CO)cc2)N1C1CCCCC1,0.208,0.117,0.0803,-0.189 (inactive),0.982,0.88,0.229,0.95,1.02,0.801,0.796,-0.387,0.542,-0.575,0.017,-0.0192,-0.0977,-0.369,0.415,-0.223
C=C(CCCC)C(=O)CC[C@@H](OC(=O)c1cccnc1)c1cccc(OCCO)c1,1.48,-0.246,0.238,3.57 (inactive),0.72,0.13,-0.237,-0.242,0.265,1.2,-0.0891,-3.58,0.0009,-0.708,-1.47,-0.0213,-0.0977,0.314,0.469,1.76
COC(=O)c1c(CC[C@@H](CO)NC(=O)N[C@H](Cn2cc(-c3cncn3C)nn2)C(C)C)oc(C(C)=O)c1C(=O)OC,0.844,-0.203,-0.342,-1.93 (inactive),0.512,0.861,0.363,0.165,0.265,-0.253,0.873,0.0688,0.332,-0.055,-0.333,-0.1,-0.2,0.0668,0.542,-0.115
C=C(COC)/C(=C/C[C@@H](OC(C)=O)c1cccc(OCCO)c1)c1cc(C(=O)OC)ccc1OC,0.695,0.258,0.258,-0.964 (inactive),0.0556,0.0957,0.214,0.121,-0.0663,0.971,-0.307,-0.72,-0.357,-0.39,-0.0115,-0.091,-0.0289,0.717,0.505,-1.07
CCCC=C(CCC)[C@@H](NS(=O)(=O)c1cccc(C(F)(F)F)c1)c1ccc(C(=O)OC)cc1,0.935,1.55,1.06,-0.489 (inactive),-0.67,0.37,-1.1,-0.271,-0.553,-0.507,1.19,-0.0175,-0.81,0.266,-0.385,1.12,1.06,2.97,0.209,0.398
O=C1c2ccccc2[C@](Cc2ccccc2I)(C(=O)NCC(F)(F)F)[C@H](c2ccc(CO)cc2)N1Cc1ccccc1C(F)(F)F,0.795,-0.582,-0.243,0.133 (inactive),0.222,0.926,0.106,0.523,0.0221,-0.33,0.517,-0.326,0.13,1.47,0.296,-0.149,0.164,-0.0101,0.857,0.449
CCCNC(=O)[C@@]1(Sc2ccc(C)cc2)CC(=O)N(Cc2ccccc2Cl)[C@@H]1c1ccc(CO)cc1,0.237,0.866,0.956,-2.31 (inactive),0.719,1.28,0.566,1.06,1.22,1.42,0.658,-2.42,0.546,0.857,1.03,-0.0478,0.0407,0.0021,0.574,2.05
Cc1ccc(S[C@]2(C(=O)NCCCN(C)C)CC(=O)N(Cc3ccccc3)[C@@H]2c2ccc(CO)cc2I)cc1,0.16,1.09,1.3,-1.81 (inactive),-0.347,-0.753,-1.12,-0.575,-1.37,1.35,0.544,-2.94,-0.941,0.453,0.728,-0.091,0.0756,1.09,0.0632,0.913
Cc1ccc(S(=O)(=O)c2cc3oc2CC[C@@H](CO)NC(=O)N(C)Cc2cn(nn2)C[C@H](Cc2ccccc2)NC3=O)cc1,1.36,-0.122,-0.0291,-0.0233 (inactive),-0.0287,0.164,-0.497,-0.233,-0.266,-0.171,-0.398,-0.376,-0.587,0.212,0.175,-0.1,0.483,0.402,0.781,0.513
C=CCNC(=O)[C@@H]1[C@H]2C(=O)O[C@H](c3ccccc3)[C@H](c3ccccc3)N2[C@H](c2ccc(OCCO)cc2)[C@@]12C(=O)N(C(=O)OCCOC)c1ccc(C#CC3(O)CCCCCC3)cc12,1.12,0.342,0.375,-0.929 (inactive),0.325,0.871,0.432,0.702,0.125,1.34,0.692,-2.29,0.507,1.82,1.11,0.0267,0.293,0.166,1.2,1.97
C=C(CCCC)/C(=C/C[C@@H](OC(=O)c1ccncc1)c1cccc(OCCO)c1)c1cc(C(=O)OC)ccc1OC,0.953,-0.0661,0.273,0.151 (inactive),0.74,0.764,0.53,0.933,0.438,0.482,-0.414,-2.29,0.725,0.652,-0.732,-0.143,-0.138,-0.452,0.344,1.21
N#Cc1ccc(NN2C(C(O)CCc3ccccc3)C=CC3C(=O)N(c4ccccc4)C(=O)C32)cc1 (stereo not given),0.712,1.18,1.11,-0.474 (inactive),0.25,0.767,-0.164,0.228,0.0048,1.02,-0.317,-0.123,-0.111,1.59,0.0484,0.0785,0.108,-0.428,2.95,0.969
COCCOC(=O)N1C(=O)[C@@]2(c3cc(C#CCC(C(=O)OC)C(=O)OC)ccc31)[C@H](c1ccccc1OCCO)N1[C@H](c3ccccc3)[C@H](c3ccccc3)OC(=O)[C@H]1[C@@H]2C(=O)N1CCCCCCC1,0.853,1.97,1.42,-0.247 (inactive),0.834,1.29,0.852,1.56,1.4,1.61,1.39,-2.05,1.24,2.17,1.49,0.697,0.626,2.62,1.31,2
O=C1O[C@H](c2ccccc2)[C@H](c2ccccc2)N2[C@H]1[C@@H](C(=O)NC[C@H](O)c1ccccc1)[C@]1(C(=O)Nc3ccc(C#CC4=CCCCC4)cc31)[C@H]2c1ccc(OCCO)cc1,1.06,0.607,0.469,-1.33 (inactive),0.313,1.27,0.386,0.968,0.703,1.05,0.567,-1.91,0.377,0.977,0.385,-0.0519,0.0711,0.0884,0.6,1.38
